High-throughput results as filed in PubChem.
AMPAR-TARP mod – GluA2-stargazin AMPA receptor complex modulation | HEK293 GluA2+stargazin, membrane potential dye (FDSS), glutamate EC50; hits were called plate by plate, in both directions | AID 1259245 | O88602+P19491 | calls only at 30 µM | actives 3.5% (n = 40,000);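 active means any of four per-well response measures lying three or more SD from its plate-wide compound average, in either direction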
GIRK2 act – GIRK2 channel activators by thallium flux; 34,000 tested, under 10 active; HEK293 GIRK2/NPY4 cells, thallium flux fluorescence; AID 1259324; activation (% efficacy), % for hits at 37.5 µM; P48051;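 active means primary screen hit, no activity in plain HEK293 cells, and in GIRK2-only cells above 5% efficacy rising with concentration; inactive means the rest, including fluorescent compounds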;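 further: efficacy is normalized control-subtracted fluorescence 15 s after thallium addition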
Target sequence (P48051 whole entry, looked up): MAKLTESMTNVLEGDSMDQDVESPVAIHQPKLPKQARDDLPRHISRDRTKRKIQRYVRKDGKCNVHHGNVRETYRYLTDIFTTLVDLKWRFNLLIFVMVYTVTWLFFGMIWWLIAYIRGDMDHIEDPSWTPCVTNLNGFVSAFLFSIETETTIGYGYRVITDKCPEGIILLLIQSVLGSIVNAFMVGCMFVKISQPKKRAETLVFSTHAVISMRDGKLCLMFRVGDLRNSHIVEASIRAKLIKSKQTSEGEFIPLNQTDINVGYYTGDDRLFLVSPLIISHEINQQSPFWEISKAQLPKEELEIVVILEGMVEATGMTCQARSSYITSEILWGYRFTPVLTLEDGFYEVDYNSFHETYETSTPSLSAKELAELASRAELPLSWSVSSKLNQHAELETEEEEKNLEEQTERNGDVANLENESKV
An asterisk follows results filed as active; i = inactive; / = not tested or not shown; + = active, no number. Shown is part of a subset that was picked to be rich in hits.

SMILES	AMPAR-TARP mod	GIRK2 act
O=C(CC1Nc2cccc3cccc(c23)NC1=O)Nc1cccc(C(F)(F)F)c1 (stereo unspecified)	+	/
COC(=O)c1ccccc1NC(=O)c1ccc(=O)n(Cc2cccc([N+](=O)[O-])c2)c1	i	i
O=C(Nc1nnc(Cc2ccc(Cl)s2)o1)c1ccc2c(c1)OCCO2	/	i
Cc1c(Cl)cccc1S(=O)(=O)NCC(O)(c1ccccc1)C(F)(F)F (stereo unspecified)	+	i
CCOC(=O)c1ccc(-n2c(C)c(C)n3c4c(=O)n(CC(N)=O)c(=O)n(C)c4nc23)cc1	i	/
COc1cccc(NC(=O)Cn2c(=O)n(Cc3ccco3)c(=O)c3sc4ccccc4c32)c1	/	i
O=C(/C=C/c1ccco1)NCCN1CCn2cc(OCc3ccccc3)c(=O)cc2C1=O	i	i
O=C(NCCCn1cccc1)c1ccccc1	+	i
COc1ccc(CCS(=O)(=O)NCC2CCN(C(=O)c3ccccc3F)CC2)cc1	+	i
O=C(/C=C/c1ccccc1)NCC1CCN(C(=O)c2cc3ccccc3o2)CC1	+	i
O=C(Cc1csc(Nc2cccc(Cl)c2)n1)NCCc1ccccc1	i	i
COc1ccc(NC(=O)Cc2csc(SCC(=O)c3ccc(F)cc3)n2)cc1OC	/	i
CCOc1ccc2ccccc2c1C(=O)NC1CCCC(O)C1 (stereo unspecified)	+	i
C#CCn1c(=NC(=O)C2CCN(S(C)(=O)=O)CC2)sc2cccc(F)c21	/	i
COc1ccc(-c2ccc(C)c(NC(=O)c3cccc(OC)c3OC)c2)nn1	i	i
CCN(C(=O)Cn1cc(-c2ccc(C)cc2)c(N2CCOCC2)n1)c1cccc(C)c1	/	i
CC(C)CCNC(=O)CCc1csc(NC(=O)c2ccc[nH]c2=O)n1	i	/
CCCC(=O)N1c2ccccc2CC1C(N)=O (stereo unspecified)	i	i
CN(C)CCNC(=O)Cc1cc(-c2ccccc2)on1	/	i
Cc1c(Cl)ccc2sc(NCCCN(C)C)nc12	i	i
Cc1ccnc(Nc2ccc(N3CCN(C(=O)c4cnccn4)CC3)nn2)c1	/	i
Cc1ccc(C(CNC(=O)c2ccccc2C)N2CCOCC2)cc1 (stereo unspecified)	+	i
CS(=O)(=O)N1CCCC(C(=O)Nc2nc3cc4c(cc3s2)OCCO4)C1 (stereo unspecified)	i	i
COc1nn(C)cc1C(=O)NCC(=O)Nc1ccc(C#N)cc1	i	i
Cc1ccc(S(=O)(=O)CCCC(=O)Nc2nc(-c3cc([N+](=O)[O-])cs3)cs2)cc1	+	i
SMILES	AMPAR-TARP mod	GIRK2 act
Cc1cccc(NC(=O)CC2CCCCN2S(=O)(=O)c2cccs2)c1C (stereo unspecified)	+	i
CCC(Sc1ncc(S(=O)(=O)c2ccc(Cl)cc2)c(=O)[nH]1)C(=O)Nc1ccc(C)cc1 (stereo unspecified)	i	i
CC(C)(C)C(=O)Nc1sc(SCC(=O)NC2CC2)nc1-c1ccccc1	i	i
COC(=O)C1=C(CS(=O)(=O)c2cc(Cl)ccc2OC)NC(=O)NC1c1ccccc1 (stereo unspecified)	+	i
COc1ccc(CCS(=O)(=O)NCC2CCN(c3ncccn3)CC2)cc1	i	i
CCOC(CNC(=O)C(=O)Nc1ccc(N2CCCCS2(=O)=O)cc1)OCC	+	/
CCC(CC)C(=O)NCCS(=O)(=O)N1CCN(c2ccccn2)CC1	/	i
Cc1ccc(C)c(OCCn2c(C(C)NC(=O)c3ccco3)nc3ccccc32)c1 (stereo unspecified)	/	i
CCn1nc(C)cc1C(=O)Nc1nnc(-c2ccc3c(c2)OCCO3)o1	i	i
CC1CN(C(=O)CSc2ccnc3c2c(=O)n(C)c(=O)n3C)CC(C)O1 (stereo unspecified)	+	i
Cc1ccc(Cn2c(=O)c3c(nc4oc(-c5ccc(F)cc5)cn43)n(C)c2=O)cc1	+	i
O=C1Nc2ccccc2Oc2ccc(NS(=O)(=O)C3CCCCC3)cc21	+	/
Cc1cc(O)c(C(c2cccc([N+](=O)[O-])c2)c2c(O)cc(C)n(C)c2=O)c(=O)n1C	i	i
O=S(=O)(NCC1(c2cccs2)CCCC1)c1cc(F)ccc1F	/	i
Cc1cc(C)n(CCNC(=O)Cn2c3c(c4ccccc42)CCC3)n1	i	i
CCCOc1cc(N2CCN(C(=O)Cc3ccc(Cl)cc3)CC2)nc(C)n1	i	i
O=C(Nc1ccc2c(c1)N(C(=O)C1CC1)CC2)c1cc(Br)ccc1Cl	i	i
Cc1ccc(NC(=O)c2cc(-c3ccc(C)cc3)nc3c2c(C)nn3C2CCS(=O)(=O)C2)cc1 (stereo unspecified)	i	i
Nc1c(C(=O)NCCc2ccccc2)nnn1-c1cccc(Cl)c1	i	i
O=C1CCC(C(=O)Nc2nc(CC(=O)N3CCCc4ccccc43)cs2)N1 (stereo unspecified)	i	i
O=C(Nc1ccc(-c2ccc(N3CCOCC3)nn2)cc1)Nc1ccccc1F	i	i
